A selection: hits, their analogues and other compounds. The true share with any hit is near 13%.
USP8 inh – human USP8 deubiquitinase inhibition. P40818. purified USP8, Ub-rhodamine cleavage fluorescence, 30 min. inhibition, % at 20 µM. actives 4.2% (n = 47,000). AID 1645853
USP10 block – inhibitors of human USP10 deubiquitinase; Q14694; purified USP10, Ub-rhodamine fluorescence, 60 min; inhibition, % at 20 µM; actives 1.1% (n = 47,000)
USP17 block – inhibitors of human USP17 deubiquitinase | actives 6.5% (n = 47,000) | AID 1645855 | purified USP17, Ub-rhodamine cleavage fluorescence, 3 h | inhibition, % at 50 µM | A8MUK1
UCHL1 block – inhibitors of human UCHL1 deubiquitinase. actives 0.2% (n = 47,000). purified UCHL1, Ub-rhodamine cleavage fluorescence. inhibition, % at 20 µM. AID 1645859. P09936
USP30 inh – blocks human USP30 ubiquitin-rhodamine cleavage | purified USP30, Ub-rhodamine cleavage fluorescence | actives 5.3% (n = 47,000) | inhibition, % at 25 µM
USP7 block – blocks human USP7 ubiquitin-rhodamine cleavage. Q93009. purified USP7, Ub-rhodamine cleavage fluorescence. inhibition, % at 20 µM. actives 0.3% (n = 47,000). AID 1645854
Numbers without * were called inactive; i = inactive; · = not tested or not shown. Cut-off read from the data, not from the text of the source: active = inhibition above about 30%; inactive = the rest.

SMILES	USP8 inh	USP10 block	USP17 block	UCHL1 block	USP30 inh	USP7 block
CCc1c(C#N)c(SCC(=O)Nc2nsc(-c3ccc(Cl)cc3)n2)nc2c1C(=O)CC(C)(C)C2	-19	-2	0	1	0	12
Cc1ccc(C)c(C(=O)CSc2nnc(C)n2Cc2ccccc2)c1	0	1	-11	2	5	-14
COC(=O)c1cc2c(ccn2C)n1Cc1cccc(F)c1	22	-12	-63	-47	i	-57
Cc1c(-c2nc(-c3ccccc3Cl)no2)nnn1-c1cccc(F)c1	28	38*	36*	3	62*	8
O=C(NCCc1c[nH]c2ccccc12)c1cc2occc2c(Nc2ccc(F)cc2)n1	9	6	29	7	7	7
CCCCN(CC)c1ncnc2c1sc1nc(-c3ccco3)c3c(c12)CC(C)(C)OC3	59*	11	53*	4	-34	18
Cc1nc2c(-c3ccncc3)nsc2c(=O)n1CC(=O)Nc1ccccc1F	0	-12	46*	-2	-332	-2
COc1cc2c(cc1OC)C(COc1ccccc1OC)N(C(=O)c1ccc3ccccc3c1)CC2 (configuration not stated)	88*	-3	52*	8	-31	2
O=C(COC(=O)c1cc(Cl)c2c(c1)OCO2)Nc1ccc2[nH]c(=O)[nH]c2c1	17	29	57*	2	-27	-35
C=CCNc1ncnc2c1sc1nc(C(C)C)c3c(c12)CC(C)(C)OC3	-2	-4	9	2	·	-1
CCOC(=O)C1CCN(Cc2cc(=O)oc3cc(O)c(O)cc23)CC1	91*	34*	85*	76*	52*	52*
CCN(CC)C(=O)c1nc2c(s1)CCN(C(=O)c1cc(C)on1)CC2	4	1	-11	-2	-9	-5
Cc1cc(C)c(C#N)c(N2CCN(S(=O)(=O)Cc3ccccc3)CC2)n1	1	5	45*	3	22	·
CC(=O)N1c2ccc(S(=O)(=O)N3CCC(C(=O)Nc4cccnc4)CC3)cc2CC1C (configuration not stated)	6	0	0	3	13	5
NCCCC(N)CC(=O)NCCCC(N)CC(=O)NCCCC(N)CC(=O)NCCCC(N)CC(=O)NCCCC(N)CC(=O)NCCCC(N)CC(=O)NC1C(NC2=N[C@@H]3C(=O)NC[C@@H](O)[C@H]3N2)OC(CO)C(OC(N)=O)C1O (some centres not stated)	-5	-3	1	-1	32*	8
Cc1ccc(Cl)cc1NC(=O)Cn1c(=O)n(CCC(=O)NCc2ccco2)c(=O)c2ccccc21	64*	56*	15	5	32*	-10
Cc1ccc(NC(=O)CNc2nc(Nc3ccccc3)nc(Nc3ccccc3)n2)cc1	-4	-2	7	3	1	4
O=C(Nc1cnc(-c2cccc(Cl)c2)nc1)C1CCC1	30*	3	10	3	22	-167
CCOC(=O)N1CCN(C(=O)Cc2csc(NC(=O)c3ccc(=O)[nH]c3)n2)CC1	5	-9	-7	2	-41	7
O=C(NCc1ccc(F)cc1)NC1CCN(c2ccccc2)C1=O (configuration not stated)	-3	3	-2	0	1	-2
CCOc1cccc(-c2cc(C(=O)Nc3ccc4c(c3)OCO4)c3ccccc3n2)c1	36*	-7	-60	-6	-302	-3
CC(C)c1nccn1-c1cncc(C2CCCN2C(=O)c2cccnc2)n1 (configuration not stated)	9	-1	2	2	-6	4
Cc1nc(SCC(=O)Nc2ccc(C)c(Cl)c2)c2oc3ccccc3c2n1	1	-1	44*	1	39*	2
COCCn1c(C)cc(C(=O)c2sc(-c3c(N)n(C)c(=O)n(C)c3=O)nc2-c2ccccc2)c1C	27	1	35*	1	27	6
CC1=C(c2ccc(C)c(C)c2)S(=O)(=O)NC1=NCC(=O)NCCc1ccc(C)cc1	4	6	15	0	69*	3
COc1ccc(C2CC(=O)c3cnc(NCc4ccco4)nc3C2)cc1 (configuration not stated)	2	3	-8	3	-27	-3
COc1cccc(N2C(=O)N(CC(=O)NCc3ccc(Cl)cc3)c3ccccc3S2(=O)=O)c1	11	19	79*	-1	43*	5

Screens (PubChem BioAssay)
